Compound activity from PubChem BioAssay.
NPYLR7 agonist: activates Aedes aegypti NPYLR7 receptor. HEK293T NPYLR7/Galpha15, GCaMP6s calcium fluorescence. activation, % at 10 µM. 270,000 compounds, 0.15% hits. AID 1259423; in the data active = activation above about 40%;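 also: 0% = vehicle and 100% = reference agonist at the receptor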
hcGAS lum: blocks human cGAS activity; 290,000 compounds, 0.081% hits; recombinant h-cGAS, ATP depletion, Kinase-Glo luminescence; Q8N884; AID 1259398; inhibition, % at 12.5 µM;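 also: 0% = vehicle reaction and 100% = reaction without DNA for no activity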
Target sequence (Q8N884 whole entry, looked up): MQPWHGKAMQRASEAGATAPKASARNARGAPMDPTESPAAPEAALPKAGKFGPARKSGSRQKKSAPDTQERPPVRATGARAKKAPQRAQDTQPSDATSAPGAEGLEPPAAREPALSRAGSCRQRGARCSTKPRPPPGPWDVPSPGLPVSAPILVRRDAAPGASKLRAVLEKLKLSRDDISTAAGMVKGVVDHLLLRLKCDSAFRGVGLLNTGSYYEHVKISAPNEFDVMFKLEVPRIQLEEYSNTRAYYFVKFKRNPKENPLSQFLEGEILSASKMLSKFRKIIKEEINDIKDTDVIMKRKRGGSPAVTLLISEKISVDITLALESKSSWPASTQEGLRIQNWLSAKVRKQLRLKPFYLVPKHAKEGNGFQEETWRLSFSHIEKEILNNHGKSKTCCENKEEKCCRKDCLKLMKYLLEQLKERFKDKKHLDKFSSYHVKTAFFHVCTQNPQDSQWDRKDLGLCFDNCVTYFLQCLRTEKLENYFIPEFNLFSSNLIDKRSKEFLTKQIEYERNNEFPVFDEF
mcGAS lum: mouse cGAS inhibition by luminescence. Q8C6L5. recombinant cGAS, Kinase-Glo ATP depletion luminescence. 160,000 compounds, 0.15% hits. inhibition, % at 12.5 µM;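 also: 0% = negative control wells and 100% = reference inhibitor with no enzyme activity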
Numbers without * were called inactive; x = not tested or not shown; ! = not confirmed by another sample. Compounds with a hit are over-represented: about 0.28% of the library has one in this group of screens. Rule as the data show it, unless noted: active = inhibition above about 40%; inactive = the rest.

SMILES	NPYLR7 agonist	hcGAS lum	mcGAS lum
N#CCSc1sc2c(O)cc(=O)[nH]c2c1C#N	2	2	60*
COc1ccc2o/c(=N\NC(N)=S)c(-c3nc4ccccc4[nH]3)cc2c1	-2	2	x
CN1CC(=O)N2CCN(C/C=C/c3ccc(F)cc3)CC2C1=O (stereo unspecified)	-3	-6	x
CC(=O)CSc1sc2c(O)cc(=O)[nH]c2c1C#N	13	-2	73*
Cc1ccn(CC(=O)N2CCC(n3nccc3NC(=O)CCOc3ccccc3)CC2)n1	-2	-6	-3
CCOC(=O)c1ccc(N=c2oc3cc(O)ccc3cc2-c2nc3ccccc3[nH]2)cc1	120*	-3	-6
CC1C(=O)N(c2cccc(F)c2)CCN1C(=O)C1CCCC1 (stereo unspecified)	-3	-7	-6
O=C(O)C1C2CC3C1C(=O)Oc1ccccc1C1c4sc(=O)[nH]c4SC2C13 (stereo unspecified)	15	-4	14
Cc1cc2c(C(C)C)c(O)c(O)c(C=O)c2c(O)c1-c1c(C)cc2c(C(C)C)c(O)c(O)c(C=O)c2c1O	-3	-7	48*!
COc1ccccc1C(=O)NCC1Cc2cc(Oc3ccccc3)ccc2O1 (stereo unspecified)	4	-5	-6
CC1(C)OC2c3ccccc3OC3(C)CCC1CC23 (stereo unspecified)	-5	-5	x
COc1cccc2c1C(=O)c1c(O)c3c(c(O)c1C2=O)C[C@@](O)(C(=O)CO)C[C@@H]3O[C@H]1C[C@H](N)[C@@H](O)[C@H](C)O1	-3	48*	x
Cc1ccnc(SCc2cc(=O)c(OC(=O)COc3ccccc3C)co2)n1	-7	-1	-6
Cc1ccccc1/C=C1\Oc2c(ccc3c2CN(C2CCS(=O)(=O)C2)CO3)C1=O (stereo unspecified)	42	23	9
O=C1c2ccccc2-c2nc3nonc3nc21	0	1	53*
O=[N+]([O-])c1cc(S(=O)(=O)C(F)(F)F)ccc1Sc1nnnn1-c1ccccc1	0	-7	12
O=C(NCCCO)c1c(O)c2ccccc2[nH]c1=O	-2	-2	x
Cc1ccc(N2CCN(C(=O)c3snc4c(=O)n(CC(C)C)c(=O)[nH]c34)CC2)c(C)c1	-9	-5	x
C[C@@H](NC(=O)Nc1c(F)cccc1F)C(=O)N1CCC(C(=O)N2CCOCC2)CC1	1	0	-6
COCCN=Cc1cc(Br)cc(Br)c1O	9	68*	2
O=C(NCC1Cc2c(F)ccc(-c3ccncc3)c2O1)c1cc(Cl)ccc1F (stereo unspecified)	17	-7	-10
N#CC(C(=O)c1oc2ccccc2c(=O)c1Cl)c1ccccn1 (stereo unspecified)	12	-8	x
COc1ccc(NCc2cc(OC)c3c(c2)OCCO3)cn1	3	-6	-6
CCOC(=O)C1CCCN(CC(=O)N2N=C(c3ccccc3Cl)CC2c2ccc(Cl)cc2)C1 (stereo unspecified)	42*	2	0
CCC(CC)C(=O)N(C)c1c(C)nc2ccc(C(=O)NCCNC(C)=O)cn12	14	-6	-3
SMILES	NPYLR7 agonist	hcGAS lum	mcGAS lum
Brc1c(Br)c(Br)c2n[nH]nc2c1Br	4	41*	84*
CCCC1CCC(C(=O)Nc2nnc(SCC)s2)CC1 (stereo unspecified)	55*	-3	-6
CN(c1ccccc1)S(=O)(=O)c1cccc(NC(=O)CCl)c1	12	-3	55*
CCOC(=O)c1ccc(OC(C)C)c(Br)c1	1	3	x
Cc1sc(=NC(=O)c2cccc(C(F)(F)F)c2)n(C(C)C(=O)NC2CC2)c1C (stereo unspecified)	7	184*	x
CS(=O)(=O)/C(C#N)=C/c1cnc2ccc(Br)cn12	1	88*	-7
O=C1NC(=S)S/C1=C/c1cccc(O)c1	-2	-4	x
Cc1cccc(CN2CCN(c3cccc(Cl)c3)C(=O)C2C)c1 (stereo unspecified)	-1	-5	-5
CC(=CC(=O)O)C1CCCCC1	-19	1	x
O=[N+]([O-])c1ccc(Sc2nnnn2-c2ccccc2)c([N+](=O)[O-])c1	3	-7	72*
O=C(c1cccnc1)N1CCC(n2c(Cc3ccccc3)nc3ccccc32)CC1	1	0	-4
CCOc1cc(Br)cc(/C=C2/NC(=S)NC2=O)c1O	-5	2	4
COC(CNC1CCN(c2ccc3c(c2)OCO3)CC1)c1cccs1 (stereo unspecified)	-2	-4	x
CCCc1ccccc1N1C(=O)CSC1c1ccc(NC(=O)CCl)cc1 (stereo unspecified)	42*	-9	-4
Cc1sc2ncnc(N/N=C\c3ccccc3O)c2c1C	6	-8	x
CCc1cnc(CN(C)C(=O)NC2CCCc3c2cnn3C)s1 (stereo unspecified)	4	-8	-6
O=C1OC(c2cccc(F)c2)=N/C1=C\c1ccc2c(c1)OCO2	-2	-4	x
CSc1nnc2c(n1)OC(c1cc(Br)c(OC(=O)c3ccc([N+](=O)[O-])cc3)c(Br)c1)Nc1ccccc1-2 (stereo unspecified)	7	6	42*
CCOc1cc(C2NS(=O)(=O)N=C3CCCN32)ccc1OCCOc1cccc(C)c1 (stereo unspecified)	7	-2	x
COc1ccc(-c2nnc(NC(=O)C(NC(=O)Nc3ccc(C(C)C)cc3)C(C)C)s2)cc1 (stereo unspecified)	24	-11	-5
CC[C@@]1(O)C(=O)OCc2c1cc1n(c2=O)Cc2cc3c(CN(C)C)c(O)ccc3nc2-1	88*	-3	x
CCNC(=O)CSc1ccc2c3c(cccc13)C(=O)c1ccccc1-2	37	2	x
Cc1ccc2oc(-c3ccc(N)cc3)nc2c1	-5	-2	-5
Cc1[nH]ccc1C(=O)NC1(CNC(=O)OC(C)(C)C)CCCC1	6	-5	x
O=C(O)c1cccnc1C(=O)O	3	53*!	-4
SMILES	NPYLR7 agonist	hcGAS lum	mcGAS lum
CC(C)C(NC(=O)c1cccc(F)c1)c1ccc2c(c1)OCCCO2 (stereo unspecified)	3	0	x
CCOc1ccc2nc(Nc3nc(C)c(C)c(C)n3)nc(C)c2c1	10	-4	-5
CCOC(=O)c1sc(NC(=O)CSc2nnc(C)s2)c(C(=O)OCC)c1C	-4	-4	61*
COc1ccc(C2C(C(N)=O)=C(C)Nc3ncnn32)cc1 (stereo unspecified)	-1	-9	-5
Cc1cc(S(=O)(=O)Nc2cccc(Br)c2)ccc1Br	-5	-9	-4
O=C1/C(=C/c2cc3cc(Br)ccc3o2)Oc2c1ccc(O)c2CN1CCOCC1	28	-4	-4
CC1(C)OC(=O)C(C(c2ccco2)C(C#N)C(N)=O)C(=O)O1 (stereo unspecified)	2	-3	x
Cc1cnc(Cn2ccnc2-c2c(C)sc3ccccc23)cn1	-1	-3	x
Cc1cc(=O)n(CC(=O)Nc2ccccc2)c(-n2nc(C)cc2C)n1	12	2	2
COc1ccccc1-c1cc(C(=O)NCCCN2CCOCC2)n2nc(-c3ccc(Cl)cc3)cc2n1	17	-2	42*
COc1ccc2nc(-c3ccc(Cl)c(NC(=O)Nc4cccs4)c3)cn2n1	0	1	0
CC(=O)C1=NN(c2ccccc2)C2C(=O)N(c3ccc(Br)cc3)C(=O)C12 (stereo unspecified)	5	0	-3
Cc1nc2sccn2c1C(=O)N1CCCC(CO)(Cc2ccc(F)cc2F)C1 (stereo unspecified)	6	3	-1
O=C(CCl)N1CCCc2cc([N+](=O)[O-])ccc21	2	1	96*
